Screens: PubChem, several laboratories
sEH activator – soluble epoxide hydrolase (human) activation | purified human sEH enzymatic activity, activator screen | activation, % at 2 µM | actives 0.04% (n = 91,000) | AID 717; in the data active means activation above about 37%
CYP2C19 inhib – inhibitors of human CYP2C19; P33261; CYP2C19 Supersomes, luciferin-H EGE luminescence, 30 min; inhibition, % at 5 µM; actives 21% (n = 96,000);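 active means CYP2C19 inhibition above a set limit at 5 µM in the primary screen, cut at about 50% in these data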;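 further: plate controls were negative control wells for no effect and 2.5 mM tranylcypromine positive control for full effect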
sEH inhibitor – soluble epoxide hydrolase (human) inhibition; inhibition, % at 2 µM; recombinant human sEH enzymatic activity assay; P34913; actives 0.34% (n = 91,000); in the data active means inhibition above about 80%
CYP2C9 act – increases human cytochrome P450 2C9 activity. recombinant CYP2C9, luciferin-H conversion, luminescence; stronger effect = higher value; factor 1 = untreated enzyme, 0 = blocked. P11712. actives 1.4% (n = 96,000). activation factor at 5 µM. AID 1024;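 active means activation factor of 2 or more for CYP2C9 at a 5 µM dose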;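 further: 0 = sulfaphenazole-blocked wells and 1 = vehicle-only wells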
Target sequence (P11712 whole entry, looked up): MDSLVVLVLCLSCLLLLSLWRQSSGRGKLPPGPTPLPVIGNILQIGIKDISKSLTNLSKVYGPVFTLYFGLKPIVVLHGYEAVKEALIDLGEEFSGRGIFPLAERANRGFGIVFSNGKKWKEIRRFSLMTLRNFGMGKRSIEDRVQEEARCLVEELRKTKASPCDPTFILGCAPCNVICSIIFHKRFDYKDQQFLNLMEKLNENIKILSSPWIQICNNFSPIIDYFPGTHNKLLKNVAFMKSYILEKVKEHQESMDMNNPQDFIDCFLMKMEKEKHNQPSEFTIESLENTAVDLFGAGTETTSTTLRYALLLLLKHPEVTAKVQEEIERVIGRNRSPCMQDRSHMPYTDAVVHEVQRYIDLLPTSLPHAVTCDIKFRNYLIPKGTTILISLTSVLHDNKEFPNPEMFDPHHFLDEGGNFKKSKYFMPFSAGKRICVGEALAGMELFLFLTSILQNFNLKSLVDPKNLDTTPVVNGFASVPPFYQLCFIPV
CYP2C19 act – activators of human cytochrome P450 2C19 | P33261 | recombinant CYP2C19, luciferin-H EGE luminescence; stronger effect = higher value; 0 = fully inhibited enzyme, 1 = untreated enzyme | activation factor at 5 µM | 96,000 tested, under 10 active | AID 1025;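 active means activation factor of at least 2 at 5 µM in the primary screen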;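 further: 0 = wells with 2.5 mM tranylcypromine and 1 = vehicle-only wells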
CYP2C9 inhib – inhibitors of human CYP2C9; P11712; CYP2C9 Supersomes, luciferin-H conversion, luminescence; inhibition, % at 5 µM; actives 20% (n = 96,000); AID 777;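 active means blocking of liver enzyme CYP2C9 beyond about 50% at 5 µM, limit read from the data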
Active calls of the source: *; · = not tested or not shown. An excerpt weighted towards active compounds, which were near 27% of everything screened.

SMILES	sEH activator	CYP2C19 inhib	sEH inhibitor	CYP2C9 act	CYP2C19 act	CYP2C9 inhib
CC1CN(S(=O)(=O)c2ccc(-c3nc4ccccc4s3)cc2)CC(C)O1 (configuration not stated)	·	-8	·	0.9	1.1	11
COC(=O)Cn1nc(C)c2ccccc2c1=O	5	·	-5	·	·	·
CC(=O)c1ccc(-n2c(C)ccc2-c2ccccc2)cc1	-1	91*	2	0.2	0.1	80*
O=C(O)c1cnc(-c2ccccc2)nc1Sc1ccc(Cl)cc1Cl	15	-7	-12	0.5	1.1	53*
O=C1C(c2ccncc2)N(CCC2=CCCCC2)C(=O)CN1C1CCCCC1 (configuration not stated)	-7	53*	5	0.5	0.5	54*
c1ccc(-c2nnc3sc(Cc4cccs4)nn23)cc1	-7	·	10	·	·	·
CCc1ccc(NC(=O)c2cc(-c3ccc(OC)cc3)on2)cc1	8	-4	-9	0.9	1	14
O=C(CCCC(=O)N1CCCc2ccccc21)N1CCCc2ccccc21	·	95*	·	0.6	0.1	37
COC(=O)C1=C(N)c2c(F)cccc2C1(C#N)c1ccc(F)cc1 (configuration not stated)	1	66*	-2	0.6	0.3	37
CC(=O)c1cccc(Nc2nc(-c3cccc([N+](=O)[O-])c3)cs2)c1	0	32	0	0.4	0.7	57*
COc1ccc(N(CC(=O)Nc2ccccc2C(=O)NCCc2ccccc2)S(C)(=O)=O)cc1OC	20	82*	-17	0	0.2	99*
COc1ccc(Nc2nnc(Cc3ccccc3)c(=O)[nH]2)c(OC)c1	-9	1	9	0.7	1	26
CC(C)CC(NS(=O)(=O)c1ccc2c(c1)oc(=O)n2C)C(=O)NCc1cccnc1 (configuration not stated)	·	53*	·	1	0.5	-2
COc1cc(-c2nc(S(=O)(=O)c3ccc(C)cc3)c(N3CCOCC3)o2)cc(OC)c1OC	9	33	-11	0.5	0.7	51*
O=C(Nc1nccs1)c1ccc(S(=O)(=O)NCC2CCCCC2)cc1	-17	8	17	0.9	0.9	10
CCOc1ccc(N2C(=O)C(c3ccccc3)=C(c3nc4ccccc4s3)C2NC(C)=O)cc1 (configuration not stated)	-10	-4	10	0.7	1	26
O=C(CSc1nc2ccc([N+](=O)[O-])cc2[nH]1)NCCc1ccccc1	1	82*	2	0.2	0.2	81*
COc1ccccc1NC(=O)N(C1CCCC1)C1CCN(C(C)=O)CC1	-4	-6	4	1.1	1.1	-6
CCC(C)(C)n1nnnc1CN1CCC(O)(c2cccc(C(F)(F)F)c2)CC1	10	·	-8	·	·	·
CCN(CC)CCNC(=O)C(C)c1nn(C)c(=O)c2ccccc12 (configuration not stated)	·	·	·	1.1	·	-7
O=c1cc(Cn2ccnc2)c2cc3c(cc2o1)CCC3	5	100*	-4	0.5	0	48
Cc1ccc(NC2=NCC(=O)N2Cc2ccc3c(c2)OCO3)c(C)c1	·	96*	·	0.2	0	79*
O=C(CSc1nnc(-c2ccco2)o1)NC1CCCCCC1	-14	75*	17	0.8	0.2	22
COc1ccc(/C=N/NC(=O)Nc2cccc3nsnc23)c(OC)c1	17	0	-21	0.9	1	7
Cc1ccc(-c2cc(C(F)F)n3ncc(C(=O)NCc4ccco4)c3n2)cc1	·	24	·	0.6	0.8	44
SMILES	sEH activator	CYP2C19 inhib	sEH inhibitor	CYP2C9 act	CYP2C19 act	CYP2C9 inhib
Cc1cc(N2C(=O)CCC2=O)ccc1NC(=O)c1cccs1	-8	-5	8	1.1	1.1	-6
CN1CCc2c(sc3ncn4nc(-c5ccccc5O)nc4c23)C1	10	20	-12	0.6	0.8	36
O=C(COC(=O)c1cc([N+](=O)[O-])ccc1NCc1ccccc1)NC1CCCc2ccccc21 (configuration not stated)	-17	20	18	0.3	0.8	69*
O=S(=O)(Cc1ccccc1)N1CCN(c2ccccc2)CC1	-14	8	14	1.3	0.9	-33
O=S(=O)(c1ccc2oc3ccc(S(=O)(=O)N4CCCC4)cc3c2c1)N1CCCC1	6	·	-2	·	·	·
Cc1cc(/C=C(/C#N)c2cccc(Cl)c2)c(C)n1C	-2	32	0	1	0.7	-2
COc1ccc(-n2nnc3c(SCC(=O)NCC4CCCO4)ncnc32)cc1 (configuration not stated)	-17	-3	20	0.7	1	27
CCOc1ccccc1NS(=O)(=O)c1c(C)noc1C	11	75*	-6	0.3	0.3	71*
COc1ccc(C(=O)NC2(C(F)(F)F)C(=O)N(Cc3ccco3)C3=C2C(=O)CC(C)(C)C3)cc1OC (configuration not stated)	-6	7	5	1	0.9	3
Cc1cc(N2CCCCC2)nc2ccc(NC(=O)c3ccc(Br)o3)cc12	2	94*	-7	0.2	0.1	81*
Cc1ccc(SC(C)C(=O)Nc2ncn[nH]2)cc1 (configuration not stated)	-2	25	7	0.7	0.8	28
COc1ccc(-c2nn(C)c(=O)c3ccccc23)cc1NC(=O)COc1ccc(C)cc1	-16	26	17	0.8	0.7	17
O=C(/C=C/c1c(Cl)cccc1Cl)N1CCN(c2ncccn2)CC1	-2	96*	4	0.5	0	52*
CC(C)C(=O)Nc1ccc(Nc2ccccc2)cc1	-8	55*	6	0.4	0.5	55*
O=C1Nc2ccccc2C12OCC(COc1ccc(Cl)cc1)O2 (configuration not stated)	2	84*	0	0.8	0.2	20
O=C(NC(=S)N1CCCc2ccccc21)c1ccc([N+](=O)[O-])cc1	6	40	-2	0.8	0.6	22
O=C(c1cccnc1Nc1ccc2c(c1)CCC2)N1CCOCC1	·	70*	·	0.9	0.3	5
Cc1cc(C)c(C(=O)CSC2=NC(N)=C(C#N)C3(CCCCC3)C2C(N)=O)cc1C (configuration not stated)	0	41	0	0.9	0.6	7
COC(=O)/C(=C1/Oc2cc3c(cc2S1)OCO3)C(F)(F)F	·	-2	·	1.1	1	-7
COC(=O)c1ccsc1NC(=O)CN1CCN(c2ccc(F)cc2)CC1	-12	91*	15	0.1	0.1	91*
O=C(Nc1nnc(-c2ccc3c(c2)CCCC3)o1)C1COc2ccccc2O1 (configuration not stated)	-9	4	7	0.9	1	9
CCOC(=O)c1[nH]c(C)c(C(=O)N2CCN(c3ccccc3)CC2)c1C	·	35	·	0.5	0.7	55*
